The values that follow come from the OligoGym collection.
Further: reference of the scale not given here.

The target in one experiment is RANGAP1. The experiment in a line: pooled miR-30 sensor sort-seq; sequence = guide strand. The conditions noted are these: shRNA.
Sequence TAATCACATCTTTAGCATCTTC showed a sensor-assay potency score (higher = more potent) of -0.22.

TTTCCGGTGACATTCGGTCAGA: the sensor-assay potency score (higher = more potent) is -1.19.

Consider TAGGAAGGCAGAGACCACCTTC, for which the sensor-assay potency score (higher = more potent) is 0.359.

The sequence TTCAACTCCGACTTCTTCTCTA yielded a sensor-assay potency score (higher = more potent) of 0.789.

In turn, TTCACTCTTGAGCAGACCCATG came in with a sensor-assay potency score (higher = more potent) of -1.41.

For the sequence TTGAACACAGATGACACCTTTA, the sensor-assay potency score (higher = more potent) was -0.0745.

The sequence TTGACCTTGTCTTCACTCTTGA gave a sensor-assay potency score (higher = more potent) of 0.405.

In turn, TTAGGGTCCAGAATCTTCCGTG yielded a sensor-assay potency score (higher = more potent) of 0.289.

The next experiment addresses RASGEF1A. The description is as above. The conditions noted are these: shRNA.
Take TGAAGAACTCCAACATGCGGGT: the sensor-assay potency score (higher = more potent) is -0.41.

As for AAGGTGAAGATGTACGTCCTAT, the sensor-assay potency score (higher = more potent) turned out to be 0.212.

The sequence TGTTTCTTCTTCACCACCCGGC gave a sensor-assay potency score (higher = more potent) of 0.377.

On to TTTTTCCATGTGGTTCTCGGGA, for which the sensor-assay potency score (higher = more potent) was -0.794.

Turning to TGAATCTTCTTGTCCTTCTCGA, the sensor-assay potency score (higher = more potent) came out at 0.828.

Consider TAGGTCTTGGTCAGGTCCCCTC, for which the sensor-assay potency score (higher = more potent) was -1.

Regarding AAACTTGGCTGTCTTGACCTTG, the sensor-assay potency score (higher = more potent) was -0.781.

TTCTTGTCCTTCTCGAAAGGAC gave a sensor-assay potency score (higher = more potent) of -0.791.

Take TTCAGGAGCTGCACGATCTTGG: the sensor-assay potency score (higher = more potent) was -0.661.

Take ATGAAGAACTCCAACATGCGGG: the sensor-assay potency score (higher = more potent) was -0.48.

Regarding TTGCAGAAGTTGCTGGACGGGT, the sensor-assay potency score (higher = more potent) is -0.613.

For AATCTTCTTGTCCTTCTCGAAA, the sensor-assay potency score (higher = more potent) was -1.91.

For the next experiment, the target named is RASGEF1C. Described as above. The conditions noted are these: shRNA.
The sequence TTAGAGCTTTCCATCTTTCTTT returned a sensor-assay potency score (higher = more potent) of -0.12.

Consider TGTAGTTGCAGAAATTCCCCGT, for which the sensor-assay potency score (higher = more potent) was 0.202.

On to TTTCTCGGGGTAGTAGTCGGCT, for which the sensor-assay potency score (higher = more potent) was -0.879.

On to TTTTCTGTTTGGTTCTCTGGGC, for which the sensor-assay potency score (higher = more potent) is -0.505.

Sequence TCTCACTTTCGTAAGAAGCCAA had a sensor-assay potency score (higher = more potent) of -0.537.

Regarding TGAACCATTTCACATAAGCCTC, the sensor-assay potency score (higher = more potent) is -1.38.

The sequence TTCCACGTGGGTCAGCTGCTGG had a sensor-assay potency score (higher = more potent) of -1.01.

TTTCACATAAGCCTCCAGGTTG returned a sensor-assay potency score (higher = more potent) of -0.649.

ATGACAATCTTCTCTCGGCTGC yielded a sensor-assay potency score (higher = more potent) of -0.296.

The sequence ATGAAGAACTCAATCACCTGGG came in with a sensor-assay potency score (higher = more potent) of 0.211.

TAGCACAGCCTGTTGAACCATT registered a sensor-assay potency score (higher = more potent) of -1.09.

In turn, TTTTTCTGTTTGGTTCTCTGGG gave a sensor-assay potency score (higher = more potent) of 0.0788.

A further experiment deals with RASGRP2. The description is as above. The conditions noted are these: shRNA.
On to TACTGATCCAGAGACACCGTGA, for which the sensor-assay potency score (higher = more potent) came out at 0.0565.

Consider TCAAACAACAGGGACATCTTGC, for which the sensor-assay potency score (higher = more potent) was -0.201.

The sequence TAGCAGAGCCTTCAGCTCCTTG returned a sensor-assay potency score (higher = more potent) of -0.951.

In the case of TTAGGCTGCTGTGCCGTCGGTT, the sensor-assay potency score (higher = more potent) is -0.65.

In turn, TAGTCCTGAAACAGGATCTTGC registered a sensor-assay potency score (higher = more potent) of -0.808.

For TCTATGTCGATTAGGCTGCTGT, the sensor-assay potency score (higher = more potent) was -0.615.

TTCTTGGTCTAGCAGAGCCTTC: the sensor-assay potency score (higher = more potent) is -1.75.

TTGGTAGATGTGGAGCAGCTTG returned a sensor-assay potency score (higher = more potent) of -1.27.
